# Compounds with a hit are over-represented: about 9.8% of the library has one in this group of screens.
# HTT cytoprotect: qHTS Multiplex Assay to Identify Dual Action Probes in a Cell Model of Huntington: Cytoprotection (ATP). PC12 HTT-Q103 induced, cytoprotection, ATP luminescence, 40 h. Potency, µM (doses to about 56.4 µM), without a hit: cytoprotection (ATP increase), usual class: activators. 230,000 compounds, 0.14% hits. AID 1471, 2008; note: potency is the fitted concentration of half-maximal effect; % of control where 0% means no effect; nearly all actives have a fitted effect of over 45% in size
#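 Stable PC12 Q103-GFP cells in serum-supplemented, phenol red-free DMEM; induction by tebufenozide at 100 nM final; compound dose series; cell viability quantified luminescently from ATP.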
# CBFb RUNX1 block: qHTS Assay for Compounds Blocking the Interaction Between CBF-beta and RUNX1 for the Treatment of Acute Myeloid Leukemia | AlphaScreen CBFb-His/RUNX1-biotin binding, biochemical | Potency, µM (doses to about 59.8 µM), inactives show top-dose activity, negative = inhibition, most hits filed as inhibitors | Runt-related transcription factor 1 (Homo sapiens) + Core-binding factor subunit beta … | 230,000 tested, under 10 active | AID 1477, 2009; note: % of control where 0% means no effect
#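 Inhibition was taken as any reduction in AlphaScreen signal from the CBF-beta–RUNX1 pair (His and biotin tags, 30 nM each), measured after compound (15 min) and bead (90 min) incubations at room temperature.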
# KDM4E inh: qHTS Assay for Inhibitors of Human Jumonji Domain Containing 2E (JMJD2E) | Lysine-specific demethylase 4E (Homo sapiens), B2RXH2 | JMJD2E catalytic domain, FDH-coupled NADH fluorescence (FDH is formaldehyde dehydrogenase) | Potency, µM (series often up to 57.1 µM), inactives show at the top dose activity change, negative = inhibition, most hits filed as inhibitors | 230,000 compounds, 1.6% hits; active = well fitted inhibition curve with a large enough effect, not every such curve was filed as active; inconclusive = small, poorly fitted or top-dose-only effect, or another doubt; inactive = no such curve, though single readings can be large or run the other way;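 note: potency is the fitted concentration of half-maximal effect; 0% = wells with enzyme and -100% = buffer wells without enzyme; nearly all actives have a fitted effect of over 50% in size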
# HPGD inh: qHTS Assay for Inhibitors of HPGD (15-Hydroxyprostaglandin Dehydrogenase); 150,000 compounds, 4.3% hits; purified HPGD, NADH fluorescence kinetic, PGE2 substrate; AID 894, 2007; Potency, µM, for inactives: at the top dose activity change, negative = inhibition, actives largely listed as inhibitors; active = well fitted inhibition curve with a large enough effect, not every such curve was filed as active; inconclusive = small, poorly fitted or top-dose-only effect, or another doubt; inactive = no such curve, though single readings can be large or run the other way; note: potency is the fitted concentration of half-maximal effect; % is set by controls: 0 for no effect and ±100 for the full control effect
#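 NADH formation kinetics: reaction with 30 uM PGE2 and 1 mM NAD+ (final), 20 nM enzyme, Tris-HCl pH 8 with Tween 20, after 15 min compound preincubation at room temperature. Fluorescence change, last versus first of five reads.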
# HTT aggregate: qHTS Multiplex Assay to Identify Dual Action Probes in a Cell Model of Huntington: Aggregate Formation (GFP); PC12 HttQ103-GFP aggregates, Acumen cytometry, 40 h; Potency, µM (titrated, usually from 46.1 µM), for inactives: at the top dose activity change, negative = inhibition, actives largely listed as inhibitors; 220,000 compounds, 1.1% hits; AID 1688, 2009; note: potency is the fitted concentration of half-maximal effect; % is set by controls: 0 for no effect and ±100 for the full control effect; nearly all actives have a fitted effect of over 60% in size
#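 Compounds (qHTS titration) were added to PC12 cells expressing an ecdysone-driven HTT exon 1 Q103–GFP fusion after induction with 100 nM tebufenozide. Aggregate formation was measured as GFP objects in cell lysates.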
# ALDH1A1 inh: qHTS Assay for Inhibitors of Aldehyde Dehydrogenase 1 (ALDH1A1); Aldehyde dehydrogenase 1A1 (Homo sapiens), P00352; Purified ALDH1A1, NADH fluorescence, propionaldehyde substrate; Potency, µM (highest dose often 75.3 µM), for inactives: at the highest dose activity, negative = inhibition, actives largely listed as inhibitors; 220,000 compounds, 7.3% hits; AID 1030, 2008; active = well fitted inhibition curve with a large enough effect, not every such curve was filed as active; inconclusive = small, poorly fitted or top-dose-only effect, or another doubt; inactive = no such curve, though single readings can be large or run the other way;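 note: potency is the fitted concentration of half-maximal effect; plate controls were no enzyme wells and a reference inhibitor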
# Target sequence (P00352 whole entry, looked up): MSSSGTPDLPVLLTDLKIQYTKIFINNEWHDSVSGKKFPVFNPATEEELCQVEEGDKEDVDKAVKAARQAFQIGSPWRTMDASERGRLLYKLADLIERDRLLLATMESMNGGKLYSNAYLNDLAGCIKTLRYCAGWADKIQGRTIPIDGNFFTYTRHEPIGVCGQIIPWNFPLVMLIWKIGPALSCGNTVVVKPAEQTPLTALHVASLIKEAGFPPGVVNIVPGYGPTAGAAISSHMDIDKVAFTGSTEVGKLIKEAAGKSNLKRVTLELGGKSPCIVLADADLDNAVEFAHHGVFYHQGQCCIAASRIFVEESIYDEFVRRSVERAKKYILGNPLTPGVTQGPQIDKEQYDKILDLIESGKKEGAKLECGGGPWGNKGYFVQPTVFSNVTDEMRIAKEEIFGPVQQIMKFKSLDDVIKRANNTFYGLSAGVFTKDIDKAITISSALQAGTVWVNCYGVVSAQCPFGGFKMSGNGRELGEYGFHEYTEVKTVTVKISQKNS
# An asterisk follows results filed as active; ? = inconclusive; . = not tested or not shown; [ ] = dose if it differs, or a comment. Unless noted, calls come from the whole dose curve; as a rule, active = well fitted curve in the direction sought with a large enough effect; inconclusive = small, poorly fitted or top-dose-only effect, or another doubt; inactive = no such curve, though single readings can be large; an effect the other way counts as inactive or inconclusive.
SMILES,HTT cytoprotect,CBFb RUNX1 block,KDM4E inh,HPGD inh,HTT aggregate,ALDH1A1 inh
CC1(C)Cc2c(c(=S)nc(-c3ccccc3)n2CCCN2CCOCC2)CO1,-12%[0.074 µM],0%,-14%,-18%,-14%,-5%
O=C(Oc1ccc2c(-c3ccccc3)cc(=O)oc2c1)C1CCCCC1,-53%,-5%,?,?,?,2.2µM*
COc1ccc(NC(=O)N2CC[C@@]3(CCCN(C(=O)c4ccncc4)C3)C2)cc1,2.2µM*,.,.,-9%,.,-5%
CCCn1c(O)c(N=Nc2ccc3ccccc3n2)c2ccccc21,-82%[10 µM],-1%,15%,-6%,?,-13%
O=C(C1CCN(c2ncnc3c2sc2cccc(F)c23)CC1)N1CCCC1,-2%[10 µM],-4%,1%,.,3%[9.22 µM],.
COCCNC(C(=O)Nc1cc(Cl)cc(Cl)c1)c1ccccc1 (configuration not stated),1%,7%,6%,-10%,2%,14µM*
Cn1c(=O)c(-c2cccs2)nc2cnc(OCc3ccccc3)nc21,-5%,.,.,.,.,?
CCN(CC)S(=O)(=O)c1ccc(N2CCOCC2)c(NS(=O)(=O)c2ccc(C(C)C)cc2)c1,-2%[10 µM],3%,5%,-4%,17%,-2%
CCC(C)NC(=O)CNC(=S)N(Cc1ccccc1F)C1CCCCC1 (configuration not stated),-40%,4%,-13%,.,11%,10µM*
Cc1cc(C(=O)NNS(=O)(=O)c2cccc(Cl)c2)nn1C(C)(C)C,-9%[10 µM],9%,3%,.,-8%[9.22 µM],.
N#Cc1c(NC(=O)c2nc3ncccn3n2)sc2c1CCCCC2,-39%[10 µM],-14%,24%,-15%,-8%,?
CC(=O)N1CCC(c2c[nH]c3ccccc23)CC1,13%[10 µM],-11%,?,.,-1%[9.22 µM],?
CCCCCCN(C(=O)CCCCCN1C(=O)NC(c2ccccc2-c2ccccc2)C(C(=O)OCc2ccccc2)=C1C)C(C(=O)NCCCC)c1ccc(OCC(=O)OC)c(C(=O)OC)c1 (configuration not stated),7%,19%,-10%,-12%,.,35µM*
O=C(CNS(=O)(=O)c1ccccc1)Nc1cccc([N+](=O)[O-])c1,19%[10 µM],-9%,17%,.,23%,-7%
Cc1sc2nc(SCC(N)=O)n(-c3ccccc3)c(=O)c2c1C,-10%,4%,-4%,.,2%,18µM*
O=C(Nc1cc(Cl)ccn1)C1CCN(S(=O)(=O)c2cccs2)CC1,15%,4%,-1%,-3%,-14%[9.22 µM],8.9µM*
COCCNC(=O)c1cn(C)c2ccccc2c1=O,-50%,5%,-2%,.,6%,3.5µM*
COc1ccc(C(=S)Nc2ccc(C)cc2)cc1,-39%,2%,-2%,22µM*,12%,?
O=C(O)CCCCCN1C(=O)C(O)=C(C(=O)/C=C/c2ccccc2)C1c1cccc([N+](=O)[O-])c1 (configuration not stated),-7%,-3%,-17%,.,28%,-2%
CN(C)c1ccc(S(=O)(=O)NCC(=O)OCC(=O)Nc2cccc(Cl)c2)cc1[N+](=O)[O-],-6%[10 µM],-17%,4%,3%,15%,7.9µM*
O=C(O)C1CCN(C(=O)CCc2ccccc2)CC1,-10%[10 µM],0%,5%,.,-15%[9.22 µM],3%
COC(=O)C1CSc2[nH]c(=O)sc2C1c1ccc(OC)c(OC)c1 (configuration not stated),-21%,6%,12%,3%,8%,7.9µM*
Cc1ccc2nc(SCC(=O)c3ccc(O)cc3O)[nH]c2c1,-3%[10 µM],-2%,18%,.,8%[9.22 µM],-8%
COc1cc2c(cc1OC)C(c1cccnc1)CC(=O)N2 (configuration not stated),6%,-5%,-7%,-5%,5%,8%
CCN(Cc1ccccc1)C(=O)COC(=O)CNC(=O)c1ccc(C)s1,-38%,1%,-1%,.,10%,7%
SMILES,HTT cytoprotect,CBFb RUNX1 block,KDM4E inh,HPGD inh,HTT aggregate,ALDH1A1 inh
CCOC(=O)c1ccc(NC(=O)CSc2nnc(CNc3ccc(OC)cc3)n2C)cc1,-3%,-7%,?,-16%,4%,13µM*
O=C(c1ccc(-n2cccc2)cc1)N1CCCCC1,-30%[10 µM],-14%,3%,.,0%,32µM*
CC1(C)CC(=O)C2=C(C1)N(c1ccc(F)cc1)C(=O)NC2(C(F)(F)F)C(F)(F)F,-4%,-3%,-1%,-7%,2%,10µM*
COc1ccc(-c2cc(C3CCN(Cc4ccc([N+](=O)[O-])cc4)CC3)[nH]n2)cc1,-51%,-10%,-10%,.,?,-7%
COC(=O)c1cc(OC)c(OC)cc1NC(=S)Nc1cc(Cl)ccc1OC,0%[10 µM],-4%,0%,.,-11%,-1%
Clc1ccc(-c2csc(=Nc3cccnc3)n2CCCn2ccnc2)cc1Cl,-17%[10 µM],-23%,4%,3%,11µM*,1%
CCCN1C(=O)/C(=C/c2ccc(OCC(=O)OCC)cc2)NC1=S,14%,-12%,3%,.,-5%,1µM*
COCCNC(=S)Nc1ccc(Cl)c(Cl)c1,26%,6%,12%,.,-10%,10%
CS(=O)(=O)Nc1ccc(C(=O)NCCc2ccccc2)cc1,10%[1.9 µM],5%,-10%,-21%,-6%,1%
O=C1/C(=C/c2ccccc2)SC(=S)N1C1CCS(=O)(=O)C1 (configuration not stated),-8%[10 µM],0%,11%,.,-1%[9.22 µM],.
Nc1c(C(=O)NCc2ccco2)nnn1Cc1ccccc1,-18%,-4%,-3%,-6%,10%,-3%
CCn1cnc2c1c(=O)n(Cc1nnc3n1-c1ccccc1SC3)c(=O)n2Cc1ccccc1,3%,2%,-1%,-9%,7%,-2%
N#CCCn1c(=O)c(CCc2ccccc2)nc2cnc(Oc3cccc(Cl)c3)nc21,5%,.,.,0%,.,10µM*
O=C(COc1ccc(Br)cc1Cl)NC(=S)N1CCc2ccccc21,.,3%,3%,?,9%,?
CCCOc1ccc(C(=O)NCC(C)(C)N2CCOCC2)cc1,-31%,-5%,12%,.,-8%,17%

# Assay outcomes from PubChem.
